# Results filed as inconclusive are left out. Entries that show only a call come without a potency. Values without a mark were called inactive. Calls of active or inactive are those of the source. Calls follow the shape of the full dose curve.
# Assay: p53 small molecule agonists, cell-based qHTS assay: qHTS cell viability counter screen (AID 1963581); also: nearly all actives have a fitted effect of over 45% in size
# Settings: p53RE-bla HCT-116 viability, ATP luminescence, 16 h; series mostly up to 66 µM
# Source text: National Center for Advancing Translational Sciences [NCATS]
# Division of Preclinical Innovation [DPI]
# U.S. Environmental Protection Agency [EPA]
# National Institutes of Environmental Health Sciences [NIEHS]
# National Toxicology Program [NTP]
# U.S. Food and Drug Administration [FDA]
# p53, a tumor suppressor protein, is activated following cellular insult, including DNA damage and other cellular stresses. The activation of p53 regulates cell fate by inducing DNA repair, cell cycle arrest, apoptosis, or cellular senescence. The activation of p53, therefore, is a good indicator of DNA damage and other cellular stresses. The CellSensor p53RE-bla HCT-116 cell line (Invitrogen) contains a stably integrated beta-lactamase reporter gene under control of the p53 response elements. The activation of the reporter gene under culture conditions can be detected by fluorescence intensity. This cell line was used to screen the Tox21 compound library in a 1536-well plate format and to identify agonists that activate the p53 signaling pathway. The cytotoxicity of the Tox21 compound library against the p53 RE-bla HCT-116 cell line was tested in parallel by measuring the intra cellular ATP content in the same wells.
# Tox21 Assay Protocol Summary:
# The p53RE-bla cells were dispensed at 4,000 cells/5 ul/well in 1536-well black wall/clear bottom plates using a Multidrop dispenser. After the assay plates were incubated at a 37 C/5% CO2 incubator for 5 hours, 23 nL of compounds dissolved in DMSO, positive controls or DMSO only was transferred to the assay plate by a pin tool. The plates were incubated at 37 C for 16 hours. After 1 uL of LiveBLAzerTM B/G FRET substrate was added using a Flying Reagent Dispenser, the plates were incubated at room temperature for 2 hours, and fluorescence intensity was measured by an Envision plate reader. For cell viability readout that measures cytotoxicity, 4 ul/well of CellTiter-Glo reagent was added into the assay plates using a Flying Reagent Dispenser. After 30 min incubation at room temperature, the luminescence intensity in the plates was measured using a ViewLux plate reader.
Compound,Potency,"activity change, negative = cytotoxicity"
Nc1[nH]c(=O)ncc1F,inactive,–
CN(C(=O)C(Cl)Cl)c1ccc(OC(=O)c2ccco2)cc1,inactive,–
C/C=C/C=C/COC(=O)C(C)C,inactive,–
OC1CCCc2ccccc21 (stereo not given),inactive,–
Cc1c(N)cccc1[N+](=O)[O-],inactive,–
Nc1ccc(NC(=O)c2ccc(N)cc2)cc1,inactive,–
Nc1nc(CC(=O)O)cs1,inactive,–
CC(=O)OCC(=O)[C@@]1(O)CC[C@H]2[C@@H]3CCC4=CC(=O)C=C[C@]4(C)[C@@]3(F)[C@@H](O)C[C@@]21C,inactive,–
CCS(=O)(=O)CCn1c([N+](=O)[O-])cnc1C,inactive,–
CCCCNS(=O)(=O)c1ccc(C)cc1,inactive,–
CC(COC(C)(C)C)OCCCO (stereo not given),inactive,–
C=CCCCCCCCCC(=O)OCC,inactive,–
CC1=C(/C=C/C(C)=C\C=C\C(C)=C\C(=O)O)C(C)(C)CCC1,inactive,–
CC12CCC(CC1=O)C2(C)C (stereo not given),inactive,–
CC(C(=O)O)c1ccc2c(c1)CC(=O)c1ccccc1S2 (stereo not given),inactive,–
CCCC(=O)C(=O)O,inactive,–
C=CC1CC2C=CC1C2 (stereo not given),inactive,–
CCCOC(=O)c1ccc(C(=O)OCCC)nc1,inactive,–
Cc1nc2n(c(=O)c1CCN1CCC(C(=O)c3ccc(F)cc3)CC1)CCS2,inactive,–
COc1cc(OC)nc(NC(=O)NS(=O)(=O)Nc2ccccc2C(=O)N(C)C)n1,inactive,–

Compound,Potency,"activity change, negative = cytotoxicity"
CCCCOCC,inactive,–
NCC(=O)O,–,-0.356% [at 13.5 µM]
CCCCCCCCOC(C)=O,inactive,–
COc1ccc(C(=O)N2CCN(CC(=O)N3CCOCC3)CC2)cc1,inactive,–
O=C(OOC(=O)c1ccccc1)c1ccccc1,inactive,–
COc1cc(OC)cc(OC)c1,inactive,–
CC(C)OC(=O)C(C(=O)OC(C)C)=C1SC=CS1,inactive,–
O=C(O)CCCc1c[nH]c2ccccc12,inactive,–
Cc1ccc2ccccc2n1,inactive,–
C=C(C)C(=O)OCCCCCCCCCCOC(=O)C(=C)C,inactive,–
Cc1ccc2oc(CN(Cc3ccccc3)C(=O)Nc3c(F)cc(F)cc3F)c(-c3ccc(Cl)cc3)c2c1,inactive,–
C1=CCC(c2ccccc2)CC1 (stereo not given),inactive,–
O=S(=O)(O)c1ccc(Cl)cc1,inactive,–
CCCN(CCC)C(=O)C(CCC(=O)OCCCN1CCN(CCOC(=O)Cc2c(C)n(C(=O)c3ccc(Cl)cc3)c3ccc(OC)cc23)CC1)NC(=O)c1ccccc1 (stereo not given),inactive,–
NC[C@H]1O[C@H](O[C@H]2[C@H](O[C@@H]3O[C@H](CO)[C@@H](O)[C@H]3O)C(O)[C@H](N)C[C@@H]2N)[C@H](N)[C@@H](O)[C@@H]1O (stereo not given in full),–,0.386% [at 5.99 µM]
CN1CCN(c2c(F)cc3c(=O)c(C(=O)O)cn4c3c2OCN4C)CC1,–,0.627% [at 13.5 µM]
O=C(O)Cc1csc(-c2ccc(Cl)cc2)n1,inactive,–
Cc1c(C(=O)NCCO)[n+](=O)c2ccccc2n1[O-],inactive,–
CCCCCCc1ccc(N)cc1,inactive,–
OCc1ccccn1,inactive,–

# — PubChem BioAssay (Tox21)
